Among the data in ChEMBL document CHEMBL1157539, “Thousands of chemical starting points for antimalarial lead identification” (Nature, 2010) are Inhibition values, retold here.

What all share (assay type): functional
The test system of test [1] is Plasmodium falciparum. Description: GSK_TCMDC: Inhibition of Plasmodium falciparum 3D7 in whole red blood cells, using parasite LDH activity as an index of growth. Test compounds present at 2uM.
Test [2] deals with Plasmodium falciparum. Description: GSK_TCMDC: Inhibition of Plasmodium falciparum Dd2 in whole red blood cells, using parasite LDH activity as an index of growth. Test compounds present at 2uM.
For a further test, the system named is HepG2. Description: GSK_TCMDC: Percent inhibition of human HepG2 cell line. Test compounds present at 10uM.

For `Cc1cccc2nc(-c3cccc(-c4cccc(CNCCc5cccn5C)c4)c3)[nH]c12.O=C(O)C(F)(F)F`, the Inhibition in the test on Plasmodium falciparum [1] stood at 91%; in the test on Plasmodium falciparum [2], 49%; in the test with HepG2 it was 4%.

For `CCn1c(-c2nonc2N)nc2c(-c3ccc(CO)o3)ncc(OCCCN)c21.O=C(O)C(F)(F)F`, the values for the Inhibition in the test on Plasmodium falciparum [1], in the test with Plasmodium falciparum [2] and with HepG2 were 93%, 97% and 0%, respectively.

For the compound `O=S(=O)(Nc1cccc(CCN2CCCCC2CCN2CCCC2)c1)c1ccc2ccccc2c1` (centres undefined), the Inhibition with Plasmodium falciparum [1] is given as 91%; in the test on Plasmodium falciparum [2], 40%; in the test on HepG2, 22%.

As to `N#Cc1ccc(N/C(=N\c2ccc(-c3ccccc3)cc2)NCCc2c[nH]c3ccccc23)c(O)c1`, the Inhibition in the test on Plasmodium falciparum [1] is reported as 96%; in the test with Plasmodium falciparum [2], 75%; with HepG2, 6%.

For the compound `CC(CN1CCN(C)CC1)C(=O)Nc1cccc(-c2ccc(-c3nc4cc(F)ccc4[nH]3)cc2)c1` (centres undefined), the Inhibition in the test with Plasmodium falciparum [1] was 100%; in the test on Plasmodium falciparum [2], 98%; in the test on HepG2, 10%.

With `O=C(O)C(F)(F)F.O=S(=O)(NCCN1CCCC1)c1ccc(-c2ccc(CNC3Cc4ccccc4C3)cc2)cc1`, the results for the Inhibition in the test on Plasmodium falciparum [1], in the test with Plasmodium falciparum [2] and with HepG2 were 99%, 91% and 61%, respectively.

As for `CCNc1cc(C(=O)N[C@@H](Cc2ccccc2)[C@H](O)CNC(C)(C)CCCC(C)C)cc(N2CCCC2=O)c1.O=CO`, the Inhibition with Plasmodium falciparum [1] is on record as 100%; in the test on Plasmodium falciparum [2] it was 81%; in the test with HepG2, 0%.

With `c1cncc(NCc2ccc(-c3cc4ccncc4cc3OC3CCNCC3)s2)c1`, the Inhibition in the test on Plasmodium falciparum [1] was 100%; in the test on Plasmodium falciparum [2], 19%; in the test on HepG2, 4%.

For the compound `Cc1cc(N(CCCN(C)C)Cc2cc(F)cc(F)c2)nc(Nc2ccc(Cl)cc2)n1`, the Inhibition is recorded as 99% in the test on Plasmodium falciparum [1], 97% in the test on Plasmodium falciparum [2] and 37% with HepG2.

For the compound `Cc1nc(C)c(CC(=O)Nc2ccc(-c3cccc(-c4nc5cc(C(F)(F)F)ccc5[nH]4)c3)cc2)s1`, the Inhibition in the test with Plasmodium falciparum [1] is listed as 86%; in the test with Plasmodium falciparum [2] it was 4%; with HepG2 it was 67%.

In the case of `CC(C)N1CCC(NC(=O)N2CCCN(c3ncnc4cc(-c5ccc(Cl)cc5)sc34)CC2)CC1.O=C(O)C(F)(F)F`, the Inhibition was 81% in the test with Plasmodium falciparum [1], 7% with Plasmodium falciparum [2] and 6% in the test with HepG2.

In the case of `O=C(O)C(F)(F)F.O=[N+]([O-])c1cccc(CNCC2CCN(Cc3ccc(Cl)c(Cl)c3)CC2)c1`, the figures for the Inhibition in the test on Plasmodium falciparum [1], in the test on Plasmodium falciparum [2] and in the test on HepG2 were 100%, 41% and 9%, respectively.

Turning to `CN1CCN(C(C(=O)NCc2cc(Cl)cc(Cl)c2)c2ccccc2-c2ccsc2)CC1` (centres undefined), the Inhibition in the test on Plasmodium falciparum [1] was determined as 95%; with Plasmodium falciparum [2], 80%; in the test with HepG2, 11%.

Turning to `N#Cc1ccc(C=Cc2nccc3c2[nH]c2ccccc23)cc1`, the Inhibition in the test with Plasmodium falciparum [1] is recorded as 97%; in the test with Plasmodium falciparum [2], 28%; in the test on HepG2, 33%.

For the compound `O=C(CN1CCC(NCc2cnc(-c3ccc(Cl)cc3)[nH]2)CC1)N1CCc2ccccc21`, the Inhibition stood at 100% in the test on Plasmodium falciparum [1], 5% in the test with Plasmodium falciparum [2] and 11% in the test with HepG2.

Consider `Cn1nccc1C(=O)NCCNCc1cccc(-c2cccc(-c3nc4cc(C(F)(F)F)ccc4[nH]3)c2)c1.O=C(O)C(F)(F)F`, for which the Inhibition turned out to be 100% with Plasmodium falciparum [1], 99% in the test on Plasmodium falciparum [2] and 39% in the test on HepG2.

For `Clc1ccc(-c2cc3c(NCc4ccncc4)nccc3s2)cc1`, the Inhibition with Plasmodium falciparum [1] turned out to be 98%; in the test with Plasmodium falciparum [2] it was 8%; in the test with HepG2, 26%.

Take `O=C(Nc1ccc(I)cc1)N1CCc2sccc2C1CN1CCCCC1` (centres undefined): the Inhibition in the test with Plasmodium falciparum [1] is 90%; with Plasmodium falciparum [2], 0%; in the test with HepG2 it was 33%.

`Cc1ccc(C2CC(=O)CC(c3ccccn3)C2[N+](=O)[O-])cc1` (centres undefined): the results for the Inhibition in the test with Plasmodium falciparum [1], with Plasmodium falciparum [2] and in the test on HepG2 were 97%, 2% and 5%, respectively.

As to `O=C(Cn1c(SCc2cccc(F)c2F)cc(=O)c2ccccc21)N(CCN1CCCCC1)Cc1ccc(-c2ccc(C(F)(F)F)cc2)cc1.O=C(O)C(O)C(O)C(=O)O`, the Inhibition was 99% in the test with Plasmodium falciparum [1], 82% with Plasmodium falciparum [2] and 41% with HepG2.

Consider `COc1ccc2nccc([C@@H](O)CN3CCC(NCc4cc5cc(OC(F)(F)F)ccc5[nH]4)CC3)c2c1.O=C(O)C(=O)O`, for which the figures for the Inhibition in the test on Plasmodium falciparum [1], in the test on Plasmodium falciparum [2] and in the test on HepG2 were 100%, 82% and 49%, respectively.

Take `Nc1nccc2ccc(-c3ccc4ncccc4c3)cc12.O=C(O)C(F)(F)F`: the values for the Inhibition with Plasmodium falciparum [1], in the test with Plasmodium falciparum [2] and in the test with HepG2 were 100%, 100% and 97%, respectively.

As for `CN1CCN(CCCN(Cc2cccc(-c3ccc(CNC4CCCC4)cc3)c2)C(=O)CCC2CCCC2)CC1.O=C(O)C(F)(F)F`, the Inhibition came to 97% in the test with Plasmodium falciparum [1], 84% in the test with Plasmodium falciparum [2] and 16% in the test on HepG2.

In the case of `N#Cc1cncc(-c2nc3c(N4CCC(Cc5ccccc5)CC4)cccc3n2C2CCNC2)c1.O=C(O)C(F)(F)F` (centres undefined), the Inhibition in the test on Plasmodium falciparum [1] was found to be 88%; in the test on Plasmodium falciparum [2], 7%; in the test with HepG2, 5%.

For `O=c1cc(NCCCNCc2[nH]c3cc(Cl)cc(Cl)c3c2Cn2cccn2)[nH]c2ccccc12`, the results for the Inhibition in the test on Plasmodium falciparum [1], in the test with Plasmodium falciparum [2] and in the test on HepG2 were 86%, 2% and 5%, respectively.

For `CS(=O)(=O)Nc1ccc(OCCCCCCOc2ccc(NS(C)(=O)=O)cc2)cc1`, the figures for the Inhibition in the test on Plasmodium falciparum [1], in the test on Plasmodium falciparum [2] and in the test with HepG2 were 93%, 82% and 3%, respectively.

Regarding `Cc1cccc(Nc2nccc(Nc3cccc(C(=O)NCCN4CCOCC4)c3)n2)c1`, the Inhibition in the test on Plasmodium falciparum [1] came out at 91%; in the test with Plasmodium falciparum [2], 11%; with HepG2, 10%.

For `O=C(Nc1cc(Cl)ccc1-n1cncn1)C1(c2ccccc2)CC1`, the Inhibition in the test with Plasmodium falciparum [1] is 98%; with Plasmodium falciparum [2] it was 91%; with HepG2 it was 3%.

The term Inhibition denotes the change of the read-out against control, counted positive when it falls.
